Laboratory results reported in PubChem BioAssay (Tox21).
Results filed as inconclusive are left out. Unmarked numbers belong to inactive results. The source made the active and inactive calls. Unless noted, the call rests on the fitted dose curve; in most records, active means well fitted cell-killing curve with a large enough effect in the repeat runs (not every such curve was filed as active); inconclusive means weak or mixed curves, or effect the other way; inactive means no such curve, though single readings can be large or run the other way.

target: Nuclear receptor subfamily 1 group I member 3 (Homo sapiens) (UniProt Q14994); assay: qHTS assay to identify small molecule agonists of the constitutive androstane receptor (CAR) signaling pathway (AID 1224839; active means well fitted curve in the direction sought with a large enough effect in the repeat runs; an effect the other way counts as inactive or inconclusive;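 further: HepG2 cells stably carrying human CAR and a CYP2B6 luciferase reporter; nearly all actives have a fitted effect of over 15% in size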); settings: HepG2 hCAR CYP2B6-luciferase, agonist mode, 24 h; series mostly up to 92.4 µM; activation: at the top concentration
In short: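 Cells were plated and incubated 4 hrs, then dosed with compounds at 15 concentrations. PK11195 was added to 0.75 uM final. After 24 hrs at 37 C, luciferase luminescence was measured.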
On the % scale 0 is the no-effect control and ±100 the full control effect.

Nuclear receptor subfamily 1 group I member 3 (Homo sapiens), sequence (Q14994 whole entry, looked up): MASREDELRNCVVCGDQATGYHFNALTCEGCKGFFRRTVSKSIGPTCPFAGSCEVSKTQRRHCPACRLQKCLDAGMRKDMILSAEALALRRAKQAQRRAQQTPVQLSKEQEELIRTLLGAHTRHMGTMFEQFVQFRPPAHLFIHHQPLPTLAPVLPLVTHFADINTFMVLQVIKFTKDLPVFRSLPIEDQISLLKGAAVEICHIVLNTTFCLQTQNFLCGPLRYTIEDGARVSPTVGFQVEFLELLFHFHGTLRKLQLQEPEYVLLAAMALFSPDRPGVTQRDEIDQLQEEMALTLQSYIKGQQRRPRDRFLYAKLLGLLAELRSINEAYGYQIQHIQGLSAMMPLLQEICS

| SMILES | activation |
| --- | --- |
| O=C(OCC1(COC(=O)c2cccnc2)CCCC(COC(=O)c2cccnc2)(COC(=O)c2cccnc2)C1O)c1cccnc1 | 0.129% [at 42.5 µM] |
| Nc1ccc2cc(S(=O)(=O)O)cc(O)c2c1 | -0.301% |
| Nc1cccc(O)c1 | 3.82% |
| O=P(O)(O)OP(=O)(O)O | -0.753% |
| CC(CN)CC(C)(C)CCN (stereo unspecified) | -5.02% [at 240 µM] |
| CC(N)C(=O)OC(C)(C)Cc1ccc(Cl)cc1 (stereo unspecified) | 2.59% [at 42.5 µM] |
| CC1=C(C(=O)O)N2C(=O)[C@@H](NC(=O)[C@H](N)c3ccc(O)cc3)[C@H]2SC1 | 0.322% [at 42.5 µM] |
| OC[C@H](Cc1cccc(O)c1)[C@H](CO)Cc1cccc(O)c1 | 0.0719% |
| O=S(=O)(O)c1cc(O)c2ccc(Nc3ccccc3)cc2c1 | 3.26% |
| Cc1ccc2ccc(Cl)cc2n1 | 0.305% [at 42.5 µM] |
| N[C@@H](CCC(=O)Nc1ccc([N+](=O)[O-])cc1)C(=O)O | 4.02% |

test system: not listed separately; assay: qHTS assay to identify small molecule antagonists of the estrogen related receptor signaling pathway with the pleiotropic PPARgamma coactivator (PGC) from Tox21 10K library - cell viability counter screen (AID 1224840); settings: PGC/ERR reporter cells viability, CellTiter-Fluor, 17.5 h; series mostly up to 92.4 µM; viability change, negative = cytotoxic: at the top concentration; further: nearly all actives have a fitted effect of over 40% in size
In short: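 PGC/ERR cells, 2,000/well; 6 h pre-incubation 37 C/5% CO2; cpd in DMSO via pin tool; 17.5 h 37 C; CellTiter-Fluor, 30 min; fluorescence.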

| SMILES | viability change, negative = cytotoxic |
| --- | --- |
| O=C(OCC1(COC(=O)c2cccnc2)CCCC(COC(=O)c2cccnc2)(COC(=O)c2cccnc2)C1O)c1cccnc1 | -9.13% [at 42.5 µM] |
| BrCc1cccc(Oc2ccccc2)c1 | 4.26% |
| CCOc1cc([N+](=O)[O-])c(OCC)cc1N1CCOCC1 | -24.8% |
| Cc1ccccc1C(=O)Nc1ccc(C(=O)N2CCCC(N(C)C)c3ccccc32)cc1 (stereo unspecified) | -5.09% [at 42.5 µM] |
| CCCCCCOc1ccccc1C(N)=O | -1.03% [at 42.5 µM] |
| CC(C)=CCOC(=O)c1ccccc1 | 3.76% |
| CCOCCOC(=O)/C=C/c1ccc(OC)cc1 | 15.7% [at 42.5 µM] |
| COCCOC(=O)C1=C(C)NC(C)=C(C(=O)OC(C)C)C1c1cccc([N+](=O)[O-])c1 (stereo unspecified) | -19.1% [at 42.5 µM] |
| Nc1ccc2cc(S(=O)(=O)O)cc(O)c2c1 | -11.8% |
| O=C(Nc1ccc(Cl)c(Cl)c1)C1CC1 | -0.0586% [at 42.5 µM] |
| Nc1cccc(O)c1 | -7.09% |
| COc1cc(N)ccc1C | -14.5% |
| O=C(OCC(O)CO)c1ccccc1Nc1ccnc2c(C(F)(F)F)cccc12 (stereo unspecified) | -12.2% [at 42.5 µM] |
| C[C@@H]1O[C@@H](O[C@@H]2[C@@H](O)[C@H](OCCc3ccc(O)c(O)c3)O[C@H](CO[C@@H]3O[C@H](CO)[C@@H](O)[C@H](O)[C@H]3O)[C@H]2OC(=O)/C=C/c2ccc(O)c(O)c2)[C@H](O)[C@H](O)[C@H]1O | -15.4% |
| N[C@@H](CCC(=O)N[C@@H](CS)C(=O)NCC(=O)O)C(=O)O | 15.7% [at 19 µM] |
| O=C(c1ccc(O)cc1)c1ccc(O)c(O)c1O | -27.7% |
| CC(C)NCC(O)COc1cccc2[nH]ccc12 (stereo unspecified) | -9.51% [at 42.5 µM] |

| SMILES | viability change, negative = cytotoxic |
| --- | --- |
| O=P(O)(O)OP(=O)(O)O | -3.11% |
| CC(CN)CC(C)(C)CCN (stereo unspecified) | -20.1% [at 238 µM] |
| O=C1c2cccc3c2[C@H](CCC3)CN1[C@@H]1CN2CCC1CC2 | -24.1% [at 42.5 µM] |
| CCCCOC(=O)c1ccccc1 | 3.84% |
| CC(=O)Nc1cccc(C)c1 | -27.9% |
| CC(COC(C)(C)C)OCCCO (stereo unspecified) | 1.42% |
| OC[C@H](Cc1cccc(O)c1)[C@H](CO)Cc1cccc(O)c1 | 0.9% |
| c1ccc2c(c1)ccc1c3ccccc3ccc21 | 4.4% [at 42.5 µM] |
| O=S(=O)(O)c1cc(O)c2ccc(Nc3ccccc3)cc2c1 | -19.1% |
| COc1ccc(-c2cc(=O)c3c(O)cc(O[C@@H]4O[C@H](CO[C@@H]5O[C@@H](C)[C@H](O)[C@@H](O)[C@H]5O)[C@@H](O)[C@H](O)[C@H]4O)cc3o2)cc1O | -11.1% [at 42.5 µM] |
| CC(C)C(=O)OCCc1ccccc1 | 2.03% |
| C#CC(C)N(C)C(=O)Nc1ccc(Cl)cc1 (stereo unspecified) | -9.91% |
| CCOC(=O)c1ccc(OC(=O)CCCCCN=C(N)N)cc1 | -9.38% [at 42.5 µM] |
| Cc1ccc2ccc(Cl)cc2n1 | -8.17% [at 42.5 µM] |
| N[C@@H](CCC(=O)Nc1ccc([N+](=O)[O-])cc1)C(=O)O | -12.3% |
| CC(=O)OC(C)OC(=O)C(C)c1ccc(-c2ccccc2)c(F)c1 (stereo unspecified) | 10.1% [at 42.5 µM] |

test system: not listed separately; assay: qHTS assay to identify small molecule antagonists of the estrogen related receptor signaling pathway with the pleiotropic PPARgamma coactivator (PGC) from Tox21 10K library (AID 1224841; call rule not given here; further: actives are mostly falling curves and most rising ones were filed inactive; nearly all actives have a fitted effect of over 50% in size; further: potency means the concentration at half of the fitted maximal effect); settings: PGC/ERR reporter cell line, ONE-Glo luciferase, 18 h; series mostly up to 92.4 µM; activity, negative = inhibition: at the top concentration
In short: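 PGC/ERR cell line, 2,000 cells/well; 6 h pre-incubation 37 C/5% CO2; compounds (DMSO) pinned in; 18 h, 37 C; One-Glo, 30 min RT; luminescence.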

| SMILES | activity, negative = inhibition | Potency |
| --- | --- | --- |
| BrCc1cccc(Oc2ccccc2)c1 | 23.1% | – |
| CC(C)=CCOC(=O)c1ccccc1 | -0.0518% | – |
| Nc1ccc2cc(S(=O)(=O)O)cc(O)c2c1 | -20.3% | – |
| O=C(Nc1ccc(Cl)c(Cl)c1)C1CC1 | -17% [at 42.5 µM] | – |
| COc1cc(N)ccc1C | – | 1520 nM (active) |
| O=C(c1ccc(O)cc1)c1ccc(O)c(O)c1O | -16.9% | – |
| O=C1c2cccc3c2[C@H](CCC3)CN1[C@@H]1CN2CCC1CC2 | 25.4% [at 42.5 µM] | – |
| CCCCOC(=O)c1ccccc1 | -5.4% | – |
| CC(COC(C)(C)C)OCCCO (stereo unspecified) | -0.648% | – |
| OC[C@H](Cc1cccc(O)c1)[C@H](CO)Cc1cccc(O)c1 | -22.9% | – |
| COc1ccc(-c2cc(=O)c3c(O)cc(O[C@@H]4O[C@H](CO[C@@H]5O[C@@H](C)[C@H](O)[C@@H](O)[C@H]5O)[C@@H](O)[C@H](O)[C@H]4O)cc3o2)cc1O | 2.87% [at 42.5 µM] | – |
| C#CC(C)N(C)C(=O)Nc1ccc(Cl)cc1 (stereo unspecified) | 10.7% | – |
| CCCCCCCCCCl | 8.42% | – |
| N[C@@H](CCC(=O)Nc1ccc([N+](=O)[O-])cc1)C(=O)O | 1.61% | – |

test system: not listed separately; assay: qHTS assay to identify small molecule agonists of the estrogen related receptor signaling pathway with the pleiotropic PPARgamma coactivator (PGC) from Tox21 10K library (AID 1224842; active means well fitted curve in the direction sought with a large enough effect in the repeat runs; an effect the other way counts as inactive or inconclusive; further: nearly all actives have a fitted effect of over 15% in size); settings: PGC/ERR reporter cell line, luciferase ONE-Glo, 18 h; series mostly up to 92.4 µM; activation: at the top concentration
In short: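 PGC/ERR reporter cell line, 2,000 cells per well, incubated 6 h at 37 C before 23 nL compound in DMSO was added. After 18 h at 37 C, One-Glo luminescence read following 30 min at room temperature.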

| SMILES | activation |
| --- | --- |
| BrCc1cccc(Oc2ccccc2)c1 | 7.1% |
| CC(C)=CCOC(=O)c1ccccc1 | -0.0174% |
| Nc1ccc2cc(S(=O)(=O)O)cc(O)c2c1 | -6.57% |
| O=C(Nc1ccc(Cl)c(Cl)c1)C1CC1 | -3.95% [at 42.5 µM] |
| COc1cc(N)ccc1C | -3.69% |
| O=C(c1ccc(O)cc1)c1ccc(O)c(O)c1O | -7.4% |
| CCCCOC(=O)c1ccccc1 | 0.763% |
| CC(COC(C)(C)C)OCCCO (stereo unspecified) | -0.2% |
| OC[C@H](Cc1cccc(O)c1)[C@H](CO)Cc1cccc(O)c1 | -7.8% |
| COc1ccc(-c2cc(=O)c3c(O)cc(O[C@@H]4O[C@H](CO[C@@H]5O[C@@H](C)[C@H](O)[C@@H](O)[C@H]5O)[C@@H](O)[C@H](O)[C@H]4O)cc3o2)cc1O | 1.34% [at 42.5 µM] |
| C#CC(C)N(C)C(=O)Nc1ccc(Cl)cc1 (stereo unspecified) | 3.67% |
| CCCCCCCCCCl | 1.01% |
| N[C@@H](CCC(=O)Nc1ccc([N+](=O)[O-])cc1)C(=O)O | 0.497% |
